# Measured values as given in the supplement of paper PMC10732440.
# ± gives the standard deviation of the averaged measurements.
# System: Caenorhabditis elegans N2 infected with Nematocida parisii ERTm1
# Test: progeny production relative to DMSO uninfected control; higher = more progeny despite microsporidia infection (inhibition of infection with low host toxicity)
# Conditions: infection time 6 days; 40 µM
# Experimental: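 Bleach-synchronised C. elegans N2 L1 larvae (100 per well) were grown in 96-well plates in K-medium with 5x E. coli OP50 and 15,000 N. parisii spores/uL, plus Pandemic Response Box compound at 100 uM or 40 uM (1% DMSO), for 6 days at 21 C with shaking. Worms were stained with Rose Bengal, scanned on a flatbed scanner and counted with WorMachine. Progeny production is given as % of the DMSO uninfected control (triplicate wells), so higher values mean the compound restores progeny despite infection.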
row,Structure (SMILES),progeny production
1,Nc1c(C(=O)NCc2ccco2)c2nc3ccccc3nc2n1CCN1CCCCC1,6.14 ± 2.6%
2,COC(=O)Nc1nc2ccccc2[nH]1,9.55 ± 1.4%
3,CC(C)Oc1cccc(NC(=O)c2ccccc2C(F)(F)F)c1,3.26 ± 1%
4,O=C(NC12CC3CC(CC(C3)C1)C2)c1cc2ccccc2[nH]1,6.55 ± 3.2%
5,C[C@@]1(O)[C@H](O)[C@@H](CO)O[C@H]1n1ccc2c(N)ncnc21,7.31 ± 1.5%
6,COc1cc(C(C)(C)CCCC(C)C)cc(OC)c1OC,5.3 ± 1.8%
7,COc1ccccc1CN[C@H]1C2CCN(CC2)[C@H]1C(c1ccccc1)c1ccccc1,8.71 ± 4.8%
8,CCN1CCN(Cc2nc3ccc([N+](=O)[O-])cc3c(=O)n2-c2ccccc2F)CC1,6.53 ± 2.2%
9,C[N+]1(C)CCCC(OC(=O)C(O)(c2ccccc2)c2ccccc2)C1 (centres undefined),12.7 ± 11%
10,CCCCc1ccc(C(=O)O)nc1,3.89 ± 0.63%
11,CN1C(=O)C(c2ccccc2)C(=O)N(c2ccccc2)c2cc(C(F)(F)F)ccc21 (centres undefined),3.86 ± 0.4%
12,NC1(C(=O)O)CCP(=O)(O)CC1 (centres undefined),2.95 ± 1.1%

# Same assay, conditions: infection time 6 days; 100 µM
row,Structure (SMILES),progeny production
1,Nc1c(C(=O)NCc2ccco2)c2nc3ccccc3nc2n1CCN1CCCCC1,8.06 ± 4%
2,COC(=O)Nc1nc2ccccc2[nH]1,19.7 ± 17%
3,CC(C)Oc1cccc(NC(=O)c2ccccc2C(F)(F)F)c1,18.9 ± 12%
4,O=C(NC12CC3CC(CC(C3)C1)C2)c1cc2ccccc2[nH]1,5.96 ± 4%
5,C[C@@]1(O)[C@H](O)[C@@H](CO)O[C@H]1n1ccc2c(N)ncnc21,15.4 ± 2%
6,COc1cc(C(C)(C)CCCC(C)C)cc(OC)c1OC,12.1 ± 4.9%
7,COc1ccccc1CN[C@H]1C2CCN(CC2)[C@H]1C(c1ccccc1)c1ccccc1,16.1 ± 5.7%
8,CCN1CCN(Cc2nc3ccc([N+](=O)[O-])cc3c(=O)n2-c2ccccc2F)CC1,16.4 ± 6.8%
9,C[N+]1(C)CCCC(OC(=O)C(O)(c2ccccc2)c2ccccc2)C1 (centres undefined),4.14 ± 1.8%
10,CCCCc1ccc(C(=O)O)nc1,18.3 ± 10%
11,CN1C(=O)C(c2ccccc2)C(=O)N(c2ccccc2)c2cc(C(F)(F)F)ccc21 (centres undefined),8.44 ± 2%
12,NC1(C(=O)O)CCP(=O)(O)CC1 (centres undefined),16.6 ± 16%
